CHX counter: affects cycloheximide protein synthesis inhibition readout, counter-screen; cell reporter, cycloheximide protein synthesis inhibition counterscreen; max response, %; 300,000 compounds, 12% hits; AID 2314; in the data active means max response mostly above about 13%, no sharp cut-off; inactive means mostly below about 14%; further: read at 38.3 µM for the half of the compounds with a filed dose; 0% is about no effect
Pf growth 96h: P. falciparum growth inhibition at 96 hours | P. falciparum luciferase reporter growth, 96 h | Potency, µM (top dose mostly 28.7 µM), inactives show at the highest dose activity change, negative = inhibition, actives largely listed as inhibitors | 320,000 compounds, 6.9% hits; further: potency means the concentration at half of the fitted maximal effect; on the % scale 0 is the no-effect control and ±100 the full control effect
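Delayed-death screen, second-generation endpoint: infected erythrocytes, 2% hematocrit, 0.05% parasitemia final; 96 hours at 37 C, 5% CO2; luciferase detection reagent; luminescence decrease equals reduced growth.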
SARS PLP yeast: inhibitors of SARS-CoV papain-like protease in yeast | Potency, µM (highest dose often 32.9 µM), without a hit: at the top dose activity, positive = growth rescue, usual class: activators | 330,000 compounds, 0.19% hits | S. cerevisiae expressing SARS-CoV PLpro, growth rescue; calls by dose curve; further: potency means the concentration at half of the fitted maximal effect; 0% is about no effect; nearly all actives have a fitted effect of over 55% in size
Shiga toxin inh: blocks Shiga toxin action in Vero cells; Vero cells, Shiga toxin protein synthesis inhibition reporter; inhibition, % at 38.7 µM; 290,000 compounds, 9.2% hits; AID 2315; in the data active means inhibition mostly above about 28%, no sharp cut-off; inactive means mostly below about 43%; further: 0% is about no effect
AMA1-RON2 inh: disrupts binding of P. falciparum AMA1 to RON2. AlphaScreen AMA1-biotinylated RON2 peptide binding. Potency, µM (titrated, usually from 58.2 µM), for inactives: top-dose activity change, negative = inhibition, most hits filed as inhibitors. 360,000 compounds, 0.2% hits. AID 720542;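 further: potency means the concentration at half of the fitted maximal effect; 0% = vehicle wells and -100% = peptide control; nearly all actives have a fitted effect of over 45% in size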
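AMA1 (3D7) with his tag at 25 nM final met compounds first, then biotinylated RON2 peptide at 25 nM; detection used donor plus acceptor beads, 10 µg/mL apiece, read by AlphaScreen after 30 min at room temperature.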
Pf growth 48h: inhibits P. falciparum growth in the first generation, 48 h; Potency, µM (highest dose often 28.7 µM), without a hit: top-dose activity change, negative = inhibition, actives largely listed as inhibitors; 310,000 compounds, 5.9% hits; P. falciparum luciferase growth in erythrocytes, 48 h; AID 504832; further: potency means the concentration at half of the fitted maximal effect; on the % scale 0 is the no-effect control and ±100 the full control effect
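Luciferase-expressing parasites in RBCs, 2% Hct / 0.1% parasitemia final; RPMI 1640 + 0.5% Albumax; 37 C, 5% CO2, one generation; luminescence read-out, lower signal = inhibition.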
Active calls of the source: *; i = inactive; ? = inconclusive; . = not tested or not shown; [ ] = another dose, or the depositor's remark. A selection: hits, their analogues and other compounds. The true share with any hit is near 19%. Unless noted, the call rests on the fitted dose curve; in most records, active means well fitted curve in the direction sought with a large enough effect; inconclusive means small, poorly fitted or top-dose-only effect, or another doubt; inactive means no such curve, though single readings can be large; an effect the other way counts as inactive or inconclusive.

SMILES | CHX counter | Pf growth 96h | SARS PLP yeast | Shiga toxin inh | AMA1-RON2 inh | Pf growth 48h
O=C(c1ccc(S(=O)(=O)N2CCCC2)cc1)N1CCN(Cc2ccc3c(c2)OCO3)CC1 | -2 | . | 2% | -4 | 3% | ?
CCCCOc1cccc(C(=O)Nc2ccccc2N2CCCC2)c1 | -2 | ? | -2% | 33 | ? | ?
COc1cccc(NC(=O)C/C(C)=N/NC(=O)c2ccccc2Cl)c1 | 25* | 10% | 1% | 55* | 95% | 3%
CCOC(C(=O)OCC(O)CN(CC)CC)(c1ccccc1)c1ccccc1 (stereo not drawn) | -3 | -31% | 4% | 4 | -14% | 10µM*
CC(C)N(C(=O)N1CCN(c2ccnc3cc(Cl)ccc23)CC1)C(C)C | 0 | 8.3µM* | 0% | -15 | -4% | 8.3µM*
CCOC(=O)c1c(/N=C/N(C)C)sc(/C=N/Nc2ccccc2)c1-c1ccccc1Cl | -1 | ? | -16% | 5 | -9% | 6.6µM*
CC(C)C(NC(=O)C(NC(=O)C1OC2OC(C)(C)OC2C2OC(C)(C)OC12)C(C)C)C(=O)O (stereo not drawn) | 15* | 68% | 1% | 31* | -3% | 3%
CNC(=O)/C(C#N)=C/c1c(N2CCN(c3cccc(Cl)c3)CC2)nc2c(C)cccn2c1=O | -6 | ? | -2% | -7 | -20% | -21%
COc1ccc(C(=O)/C=C/Nc2ccc(S(=O)(=O)Nc3nc(C)cc(C)n3)cc2)c(OC)c1 | 1 | ? | -1% | 44 | -11% | ?
O=C(COC(=O)c1cc(Br)ccc1Cl)NC1CCCC1 | 10 | 24% | -2% | 17 | 2% | 12%
O=C(Nc1ccc(Cl)cc1F)C1CCN(S(=O)(=O)c2cccc3nonc23)CC1 | -2 | ? | 3% | 4 | -7% | -9%
COc1ccc(CN2C(=O)c3cccc4cccc2c34)cc1F | 6 | 0% | -9% | -3 | 53% | 23%
CCOc1ccc(NC(=S)Nc2ccc(OC)cc2)cc1 | 1 | ? | 0% | 48 | -9% | -11%
Cc1ccc(C(c2nnnn2CCc2ccccc2)N2CCC(C)CC2)cc1 (stereo not drawn) | 15* | 1% | -47% | 21 | -15% | 7.4µM*
COC(=O)C1=C(c2cccc(C#N)c2)C[C@@H]2CC[C@H]1N2C(=O)NCCOc1ccccc1 | . | -1% | 0% | . | 3% | ?
N/C(=N\OC(=O)CCC1CCCC1)c1ccc([N+](=O)[O-])cc1 | 19* | ? | 0% | 26 | -14% | 45%[5.75 µM]
Cc1ccc(C[n+]2c(-c3ccc(C)cc3)cc(-c3ccc(C)cc3)cc2-c2ccc(C)cc2)cc1 | . | ? | -1% | . | -4% | 0.33µM*
COc1ccc(-c2cc(C3C4C=CCC(C)C4C(=O)N3Cc3ccccc3)ccc2F)cc1 (stereo not drawn) | 14 | . | . | 8 | . | .
CC(=O)c1ccc(NC(=O)OCCN2CCN(Cc3ccccc3)CCC2=O)cc1 | 20 | . | . | i | . | .
c1ccc(-c2nc3ccccn3c2NCc2ccc3c(c2)OCO3)cc1 | 2 | 92% | 1% | -10 | -6% | ?
COc1ccccc1NC(=O)COc1ccc(C(=O)NCc2ccccc2)cc1OC | . | ? | -4% | . | -7% | 13µM*
Clc1cc(Br)ccc1OCCN1CCOCC1 | 31* | 3% | 3% | 48 | -3% | 7%
CCOC(=O)/C(=N/Nc1ccc(OC)cc1)N1CCCc2ccccc21 | 21 | ? | -2% | 41* | 22µM* | ?
Cc1cc(NC(=O)c2cc(-c3ccc(O)cc3)on2)no1 | 42* | 58% | 0% | 93* | -2% | 85%
CC1Cc2ccccc2N1S(=O)(=O)c1cccc(C(=O)NC2CC2)c1 (stereo not drawn) | 0 | ? | -1% | 15 | 3% | .
COP(=O)(OC)C(NC(=O)Nc1ccccc1)c1ccccc1 (stereo not drawn) | -3 | 5% | 0% | -9 | -3% | 13%
CCN1CCN(c2nc(C)nc3c2sc(=S)n3C)CC1 | -3 | 3.7µM* | -18% | -7 | -8% | -29%
Cc1cc(C(=O)CN2CCN(CC(=O)Nc3ccc(F)cc3)CC2)c(C)n1C1CC1 | . | -7% | 1% | . | 6%[11.6 µM] | ?
COc1ccc(C(=O)Nc2ccccc2N2CCN(C(=O)C(C)C)CC2)cc1Cl | -4 | -29% | -20% | -33 | 14% | 12µM*
O=C(CCl)Nc1c2c(nn1-c1ccccc1)CSC2 | 4 | 2.9µM* | -3% | -3 | -1% | 4.1µM*

Source: PubChem BioAssay (National Center for Advancing Translational Sciences (NCATS))
